This is an account of results in ChEMBL document CHEMBL2218924, “A broad activity screen in support of a chemogenomic map for kinase signalling research and drug discovery” (Biochem J, 2013).

The target in experiment [1] is T1, Inhibitor of nuclear factor kappa-B kinase subunit alpha (Homo sapiens) (UniProt O15111).
T1 sequence (whole entry): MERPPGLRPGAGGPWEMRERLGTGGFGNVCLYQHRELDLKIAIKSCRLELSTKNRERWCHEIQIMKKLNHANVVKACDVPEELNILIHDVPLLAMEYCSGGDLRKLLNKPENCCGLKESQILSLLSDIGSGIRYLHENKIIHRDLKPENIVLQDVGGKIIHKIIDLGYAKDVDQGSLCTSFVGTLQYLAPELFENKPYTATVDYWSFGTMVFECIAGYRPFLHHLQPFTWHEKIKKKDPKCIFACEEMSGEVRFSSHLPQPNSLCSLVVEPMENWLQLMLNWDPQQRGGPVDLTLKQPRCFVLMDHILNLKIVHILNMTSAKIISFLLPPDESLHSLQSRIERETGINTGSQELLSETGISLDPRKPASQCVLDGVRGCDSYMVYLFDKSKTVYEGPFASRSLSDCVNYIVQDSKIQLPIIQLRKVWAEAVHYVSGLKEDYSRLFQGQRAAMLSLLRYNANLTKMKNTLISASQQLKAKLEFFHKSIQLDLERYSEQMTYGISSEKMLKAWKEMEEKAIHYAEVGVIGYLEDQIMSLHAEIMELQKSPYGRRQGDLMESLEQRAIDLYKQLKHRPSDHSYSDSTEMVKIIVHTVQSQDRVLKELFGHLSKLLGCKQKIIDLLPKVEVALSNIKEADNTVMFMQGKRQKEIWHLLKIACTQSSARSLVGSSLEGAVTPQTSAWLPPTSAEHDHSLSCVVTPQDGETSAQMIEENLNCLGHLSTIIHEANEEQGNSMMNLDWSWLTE
The conditions noted are these: at 1 µM.

The target of experiment [2] is T1, Inhibitor of nuclear factor kappa-B kinase subunit alpha (Homo sapiens). As to conditions: at 10 µM.
The target of experiment [3] is T2, Inhibitor of nuclear factor kappa-B kinase subunit beta (Homo sapiens) (UniProt O14920).
T2 sequence (whole entry): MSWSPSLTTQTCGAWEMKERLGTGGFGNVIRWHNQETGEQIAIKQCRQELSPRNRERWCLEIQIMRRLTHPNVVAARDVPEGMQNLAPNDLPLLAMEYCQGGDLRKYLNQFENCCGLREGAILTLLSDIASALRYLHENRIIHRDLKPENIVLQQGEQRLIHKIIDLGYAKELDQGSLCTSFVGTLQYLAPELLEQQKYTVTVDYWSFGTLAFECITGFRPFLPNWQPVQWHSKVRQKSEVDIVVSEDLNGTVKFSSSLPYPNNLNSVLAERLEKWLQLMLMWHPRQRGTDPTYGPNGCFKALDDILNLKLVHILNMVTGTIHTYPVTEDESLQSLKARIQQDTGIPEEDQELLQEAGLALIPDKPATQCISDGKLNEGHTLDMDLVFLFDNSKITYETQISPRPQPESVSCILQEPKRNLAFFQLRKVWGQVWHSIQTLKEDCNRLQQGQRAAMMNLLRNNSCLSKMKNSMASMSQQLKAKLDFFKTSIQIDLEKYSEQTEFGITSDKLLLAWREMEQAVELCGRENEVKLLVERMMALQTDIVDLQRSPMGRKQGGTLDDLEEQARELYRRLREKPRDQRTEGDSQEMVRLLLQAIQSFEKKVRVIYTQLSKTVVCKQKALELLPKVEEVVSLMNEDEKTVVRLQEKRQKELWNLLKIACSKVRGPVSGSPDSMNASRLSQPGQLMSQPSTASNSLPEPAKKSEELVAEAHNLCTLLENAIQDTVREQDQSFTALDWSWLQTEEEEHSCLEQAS
The conditions noted are these: at 1 µM.

The target of experiment [4] is T2, Inhibitor of nuclear factor kappa-B kinase subunit beta (Homo sapiens). The conditions noted are these: at 10 µM.
In experiment [5] the target is Insulin receptor (Homo sapiens) (UniProt P06213). The conditions noted are these: at 1 µM.
Sequence of Insulin receptor (Homo sapiens) (P06213 28-758 limits assumed): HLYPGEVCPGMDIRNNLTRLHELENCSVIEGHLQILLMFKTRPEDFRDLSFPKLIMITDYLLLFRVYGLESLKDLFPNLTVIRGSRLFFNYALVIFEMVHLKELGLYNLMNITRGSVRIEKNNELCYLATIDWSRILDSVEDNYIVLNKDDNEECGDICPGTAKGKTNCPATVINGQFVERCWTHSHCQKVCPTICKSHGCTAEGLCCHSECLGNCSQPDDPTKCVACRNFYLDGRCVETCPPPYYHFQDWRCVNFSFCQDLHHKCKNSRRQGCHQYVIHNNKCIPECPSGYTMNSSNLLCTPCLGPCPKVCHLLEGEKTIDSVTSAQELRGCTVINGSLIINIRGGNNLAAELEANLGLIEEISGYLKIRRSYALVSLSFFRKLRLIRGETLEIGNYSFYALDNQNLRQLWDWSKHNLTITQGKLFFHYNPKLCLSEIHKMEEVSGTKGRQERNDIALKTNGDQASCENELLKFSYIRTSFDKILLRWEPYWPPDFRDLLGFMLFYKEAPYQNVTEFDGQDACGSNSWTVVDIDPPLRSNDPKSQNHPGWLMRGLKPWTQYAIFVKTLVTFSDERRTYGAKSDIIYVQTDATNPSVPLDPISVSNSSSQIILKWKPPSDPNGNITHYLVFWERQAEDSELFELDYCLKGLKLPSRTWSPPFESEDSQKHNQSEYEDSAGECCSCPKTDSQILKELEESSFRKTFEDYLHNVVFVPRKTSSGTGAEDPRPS
Sequence of Insulin receptor (Homo sapiens) (P06213 763-1382 limits assumed): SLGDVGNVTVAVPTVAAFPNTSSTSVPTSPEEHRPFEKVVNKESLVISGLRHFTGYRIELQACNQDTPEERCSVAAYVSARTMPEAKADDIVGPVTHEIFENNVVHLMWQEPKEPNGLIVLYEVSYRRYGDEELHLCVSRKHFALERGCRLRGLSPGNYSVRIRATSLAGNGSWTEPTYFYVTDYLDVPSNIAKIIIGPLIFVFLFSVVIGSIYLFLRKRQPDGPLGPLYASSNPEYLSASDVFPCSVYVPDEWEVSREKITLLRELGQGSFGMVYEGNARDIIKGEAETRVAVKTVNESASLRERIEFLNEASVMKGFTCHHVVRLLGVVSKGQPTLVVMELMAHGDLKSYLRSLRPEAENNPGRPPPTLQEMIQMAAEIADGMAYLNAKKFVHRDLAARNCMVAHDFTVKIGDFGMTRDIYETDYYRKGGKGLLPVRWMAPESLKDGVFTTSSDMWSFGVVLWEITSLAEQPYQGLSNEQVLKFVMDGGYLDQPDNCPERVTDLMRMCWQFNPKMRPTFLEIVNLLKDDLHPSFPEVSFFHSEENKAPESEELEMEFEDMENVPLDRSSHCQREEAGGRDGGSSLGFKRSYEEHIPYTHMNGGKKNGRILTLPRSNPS
The target is the same in experiment [6]. As to conditions: at 10 µM.
The target is the same in experiment [7]. The conditions noted are these: at 1 µM. The source holds these as a separate data set.
For experiment [8] the target is unchanged. As to conditions: at 10 µM. This is another data set of the same source.
Experiment [9] deals with Interleukin-1 receptor-associated kinase 1 (Homo sapiens) (UniProt P51617). As to conditions: at 1 µM.
Sequence of Interleukin-1 receptor-associated kinase 1 (Homo sapiens) (P51617 whole entry, looked up): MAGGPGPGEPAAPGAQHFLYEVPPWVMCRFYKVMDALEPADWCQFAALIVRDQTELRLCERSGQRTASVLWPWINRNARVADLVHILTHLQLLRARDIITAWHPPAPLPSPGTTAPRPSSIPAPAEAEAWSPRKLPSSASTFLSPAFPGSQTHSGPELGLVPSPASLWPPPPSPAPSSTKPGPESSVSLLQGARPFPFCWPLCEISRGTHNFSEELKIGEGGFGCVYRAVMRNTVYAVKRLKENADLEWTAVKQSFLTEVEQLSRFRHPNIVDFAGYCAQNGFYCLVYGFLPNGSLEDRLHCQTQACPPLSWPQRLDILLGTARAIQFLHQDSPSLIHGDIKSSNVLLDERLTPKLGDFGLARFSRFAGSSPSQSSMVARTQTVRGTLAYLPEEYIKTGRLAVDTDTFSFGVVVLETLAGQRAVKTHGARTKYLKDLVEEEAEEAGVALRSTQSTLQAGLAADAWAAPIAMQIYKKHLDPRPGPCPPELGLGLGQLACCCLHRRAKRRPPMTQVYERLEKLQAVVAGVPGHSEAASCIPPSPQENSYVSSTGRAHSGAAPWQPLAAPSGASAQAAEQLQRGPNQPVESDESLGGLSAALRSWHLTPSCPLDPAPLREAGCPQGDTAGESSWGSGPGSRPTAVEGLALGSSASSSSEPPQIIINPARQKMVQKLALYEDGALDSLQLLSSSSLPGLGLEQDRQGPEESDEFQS
Experiment [10] has the same target. As to conditions: at 10 µM.
The target in experiment [11] is T3, Interleukin-1 receptor-associated kinase 4 (Homo sapiens) (UniProt Q9NWZ3).
T3 sequence (whole entry): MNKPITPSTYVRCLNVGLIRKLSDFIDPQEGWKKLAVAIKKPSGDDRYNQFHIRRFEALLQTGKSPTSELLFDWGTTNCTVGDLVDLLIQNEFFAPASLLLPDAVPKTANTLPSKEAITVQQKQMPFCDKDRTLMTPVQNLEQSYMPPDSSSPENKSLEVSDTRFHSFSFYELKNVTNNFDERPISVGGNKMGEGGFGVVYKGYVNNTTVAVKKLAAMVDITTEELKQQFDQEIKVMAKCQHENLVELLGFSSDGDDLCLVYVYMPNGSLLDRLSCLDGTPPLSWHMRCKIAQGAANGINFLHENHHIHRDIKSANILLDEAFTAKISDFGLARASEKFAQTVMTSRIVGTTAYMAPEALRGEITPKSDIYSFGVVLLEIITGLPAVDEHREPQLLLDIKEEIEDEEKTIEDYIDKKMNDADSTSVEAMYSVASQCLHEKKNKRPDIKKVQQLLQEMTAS
As to conditions: at 1 µM.

Experiment [12] has as its target T3, Interleukin-1 receptor-associated kinase 4 (Homo sapiens). As to conditions: at 10 µM.
Experiment [13] deals with Insulin receptor-related protein (Homo sapiens) (UniProt P14616). The conditions noted are these: at 1 µM.
Sequence of Insulin receptor-related protein (Homo sapiens) (P14616 27-742 limits assumed): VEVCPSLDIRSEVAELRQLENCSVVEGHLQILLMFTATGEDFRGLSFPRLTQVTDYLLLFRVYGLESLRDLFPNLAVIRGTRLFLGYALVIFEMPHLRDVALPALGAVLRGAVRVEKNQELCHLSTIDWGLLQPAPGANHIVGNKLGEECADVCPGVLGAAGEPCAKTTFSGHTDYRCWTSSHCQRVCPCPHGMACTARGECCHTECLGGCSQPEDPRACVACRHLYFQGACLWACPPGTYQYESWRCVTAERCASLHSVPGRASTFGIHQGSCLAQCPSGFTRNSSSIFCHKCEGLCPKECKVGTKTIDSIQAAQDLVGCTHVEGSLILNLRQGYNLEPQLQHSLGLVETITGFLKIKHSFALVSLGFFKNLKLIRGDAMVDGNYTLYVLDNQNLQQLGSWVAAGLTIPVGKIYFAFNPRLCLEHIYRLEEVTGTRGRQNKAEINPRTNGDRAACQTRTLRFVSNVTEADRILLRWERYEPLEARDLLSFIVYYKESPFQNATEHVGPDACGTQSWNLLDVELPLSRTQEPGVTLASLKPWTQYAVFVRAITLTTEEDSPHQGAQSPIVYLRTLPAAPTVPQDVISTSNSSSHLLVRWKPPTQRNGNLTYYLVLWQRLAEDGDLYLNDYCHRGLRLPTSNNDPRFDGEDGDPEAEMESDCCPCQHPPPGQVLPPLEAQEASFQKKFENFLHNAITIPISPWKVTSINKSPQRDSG
Sequence of Insulin receptor-related protein (Homo sapiens) (P14616 747-1297 limits assumed): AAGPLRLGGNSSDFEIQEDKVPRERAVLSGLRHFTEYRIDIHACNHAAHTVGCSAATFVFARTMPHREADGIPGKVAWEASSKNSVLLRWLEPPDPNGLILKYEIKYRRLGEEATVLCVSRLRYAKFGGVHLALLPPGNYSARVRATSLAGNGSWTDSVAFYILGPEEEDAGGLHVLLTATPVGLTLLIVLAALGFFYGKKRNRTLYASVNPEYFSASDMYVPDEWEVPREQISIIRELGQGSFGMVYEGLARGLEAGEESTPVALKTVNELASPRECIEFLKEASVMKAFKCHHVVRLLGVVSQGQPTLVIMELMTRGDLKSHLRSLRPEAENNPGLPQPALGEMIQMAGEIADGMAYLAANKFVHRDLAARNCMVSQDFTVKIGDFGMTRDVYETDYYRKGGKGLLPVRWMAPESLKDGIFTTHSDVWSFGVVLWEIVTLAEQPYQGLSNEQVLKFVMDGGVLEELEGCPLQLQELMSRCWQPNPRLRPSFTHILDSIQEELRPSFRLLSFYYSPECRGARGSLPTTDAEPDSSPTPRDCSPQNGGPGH
Experiment [14] has the same target. As to conditions: at 10 µM.
For experiment [15], the target named is T4, Tyrosine-protein kinase ITK/TSK (Homo sapiens) (UniProt Q08881).
T4 sequence (whole entry): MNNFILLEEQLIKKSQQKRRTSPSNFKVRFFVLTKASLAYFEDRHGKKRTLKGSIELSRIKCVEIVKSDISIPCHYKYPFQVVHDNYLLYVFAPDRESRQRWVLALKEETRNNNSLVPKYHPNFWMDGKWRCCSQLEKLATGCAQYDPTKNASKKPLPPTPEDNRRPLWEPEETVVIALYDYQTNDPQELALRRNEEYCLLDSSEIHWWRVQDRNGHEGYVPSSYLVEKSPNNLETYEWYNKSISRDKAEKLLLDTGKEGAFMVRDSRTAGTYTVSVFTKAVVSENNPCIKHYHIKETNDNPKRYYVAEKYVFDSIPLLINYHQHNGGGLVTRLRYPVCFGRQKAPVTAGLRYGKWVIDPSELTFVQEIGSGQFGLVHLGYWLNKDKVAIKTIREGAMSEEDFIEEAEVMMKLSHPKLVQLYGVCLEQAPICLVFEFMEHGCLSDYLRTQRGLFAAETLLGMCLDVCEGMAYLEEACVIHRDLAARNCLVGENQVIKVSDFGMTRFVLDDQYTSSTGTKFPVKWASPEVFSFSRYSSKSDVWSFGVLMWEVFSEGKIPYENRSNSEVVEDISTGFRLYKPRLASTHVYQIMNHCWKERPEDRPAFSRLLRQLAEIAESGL
As to conditions: at 1 µM.

Experiment [16] has as its target T4, Tyrosine-protein kinase ITK/TSK (Homo sapiens). As to conditions: at 10 µM.
The target in experiment [17] is Tyrosine-protein kinase JAK2 (Homo sapiens) (UniProt O60674). The conditions noted are these: at 1 µM.
Sequence of Tyrosine-protein kinase JAK2 (Homo sapiens) (O60674 whole entry): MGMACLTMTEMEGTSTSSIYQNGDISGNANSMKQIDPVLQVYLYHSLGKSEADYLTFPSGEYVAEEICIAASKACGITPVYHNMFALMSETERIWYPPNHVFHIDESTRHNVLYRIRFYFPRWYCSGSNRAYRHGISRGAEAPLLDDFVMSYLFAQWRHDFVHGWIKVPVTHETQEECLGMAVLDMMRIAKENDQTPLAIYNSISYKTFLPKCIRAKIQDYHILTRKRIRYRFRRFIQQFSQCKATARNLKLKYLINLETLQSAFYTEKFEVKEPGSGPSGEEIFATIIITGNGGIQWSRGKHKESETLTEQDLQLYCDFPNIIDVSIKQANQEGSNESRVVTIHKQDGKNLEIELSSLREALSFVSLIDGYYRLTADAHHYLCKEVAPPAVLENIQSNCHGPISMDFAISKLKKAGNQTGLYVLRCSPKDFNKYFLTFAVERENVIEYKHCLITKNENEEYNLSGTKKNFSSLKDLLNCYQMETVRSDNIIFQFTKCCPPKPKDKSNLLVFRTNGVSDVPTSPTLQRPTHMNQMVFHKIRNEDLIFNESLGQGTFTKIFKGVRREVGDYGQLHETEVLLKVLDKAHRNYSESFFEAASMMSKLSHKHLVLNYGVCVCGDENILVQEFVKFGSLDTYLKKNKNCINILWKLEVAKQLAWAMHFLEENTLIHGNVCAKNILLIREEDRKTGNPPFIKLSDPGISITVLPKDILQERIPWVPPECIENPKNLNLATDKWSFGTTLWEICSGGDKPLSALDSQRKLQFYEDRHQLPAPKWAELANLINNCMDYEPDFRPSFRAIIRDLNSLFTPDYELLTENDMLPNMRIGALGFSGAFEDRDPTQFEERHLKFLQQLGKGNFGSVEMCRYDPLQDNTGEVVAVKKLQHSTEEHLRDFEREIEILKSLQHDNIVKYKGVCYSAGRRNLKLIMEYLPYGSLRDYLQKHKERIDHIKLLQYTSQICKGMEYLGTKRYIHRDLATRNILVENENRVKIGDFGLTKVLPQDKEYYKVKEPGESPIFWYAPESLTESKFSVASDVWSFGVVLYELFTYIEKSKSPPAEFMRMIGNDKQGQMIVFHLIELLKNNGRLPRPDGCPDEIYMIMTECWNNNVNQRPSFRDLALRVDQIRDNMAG
Experiment [18] has the same target. As to conditions: at 10 µM.
Experiment [19] deals with T5, Tyrosine-protein kinase JAK3 (Homo sapiens) (UniProt P52333).
T5 sequence (whole entry): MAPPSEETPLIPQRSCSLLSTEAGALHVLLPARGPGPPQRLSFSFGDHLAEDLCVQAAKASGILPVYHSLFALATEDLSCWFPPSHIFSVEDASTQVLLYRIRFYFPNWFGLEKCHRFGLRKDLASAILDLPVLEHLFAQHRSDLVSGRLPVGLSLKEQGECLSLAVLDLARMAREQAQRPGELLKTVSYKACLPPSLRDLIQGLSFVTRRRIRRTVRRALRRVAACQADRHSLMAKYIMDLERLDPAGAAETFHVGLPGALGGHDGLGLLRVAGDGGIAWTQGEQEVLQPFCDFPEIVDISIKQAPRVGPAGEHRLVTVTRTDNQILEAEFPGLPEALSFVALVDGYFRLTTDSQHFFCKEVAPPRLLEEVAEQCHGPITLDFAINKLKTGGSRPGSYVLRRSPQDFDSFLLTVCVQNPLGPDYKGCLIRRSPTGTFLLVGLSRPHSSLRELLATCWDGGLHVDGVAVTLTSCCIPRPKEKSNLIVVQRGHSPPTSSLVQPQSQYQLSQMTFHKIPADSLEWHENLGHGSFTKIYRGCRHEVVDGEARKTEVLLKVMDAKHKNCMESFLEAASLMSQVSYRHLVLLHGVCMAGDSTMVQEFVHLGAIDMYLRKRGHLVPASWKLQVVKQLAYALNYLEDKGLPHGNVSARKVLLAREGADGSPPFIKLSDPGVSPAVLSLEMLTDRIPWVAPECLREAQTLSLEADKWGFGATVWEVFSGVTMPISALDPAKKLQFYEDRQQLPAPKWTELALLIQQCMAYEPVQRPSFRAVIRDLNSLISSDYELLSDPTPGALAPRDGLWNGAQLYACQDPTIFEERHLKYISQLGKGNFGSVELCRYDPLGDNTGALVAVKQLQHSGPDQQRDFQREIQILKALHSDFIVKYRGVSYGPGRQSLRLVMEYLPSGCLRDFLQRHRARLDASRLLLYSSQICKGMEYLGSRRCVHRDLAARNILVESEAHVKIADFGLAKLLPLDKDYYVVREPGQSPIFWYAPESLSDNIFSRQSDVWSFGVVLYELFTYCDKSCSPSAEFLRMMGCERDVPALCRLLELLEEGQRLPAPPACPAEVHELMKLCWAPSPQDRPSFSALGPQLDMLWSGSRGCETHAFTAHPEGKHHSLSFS
The conditions noted are these: at 1 µM.

The target in experiment [20] is T5, Tyrosine-protein kinase JAK3 (Homo sapiens). As to conditions: at 10 µM.

One may read the residual activity as the signal under treatment as a percentage of the control signal. Regarding `COc1cc2ncnc(Nc3ccc(OCc4ccccc4)cc3)c2cc1OC`, the residual activity was determined as 105% in experiment [1]; 99% in experiment [2]; 117% in experiment [3]; 103% in experiment [4]; 115% in [5]; 98% in experiment [6]. Also, the residual activity in [7] is 102%; in experiment [8], 104%; in experiment [9], 81%; in experiment [10], 102%; in experiment [11], 127%; in experiment [12], 92%. In addition, the residual activity in experiment [13] was found to be 125%; in experiment [14], 57%; in experiment [15], 107%; in [16], 99%; in experiment [17] it was 110%; in experiment [18] it was 90%. Further, the residual activity in experiment [19] was determined as 101%; in [20], 100%.
For the compound `C[S+]([O-])c1ccc(-c2nc(-c3ccc(F)cc3)c(-c3ccncc3)[nH]2)cc1` (stereo not drawn), the residual activity in [1] worked out at 113%; in [2], 96%; in [3], 104%; in [4] it was 101%; in experiment [5], 94%; in [6], 129%. Besides, the residual activity in experiment [7] turned out to be 103%; in experiment [8], 98%; in [9], 108%; in [10] it was 97%; in [11] it was 113%; in experiment [12], 86%. Also, the residual activity was 109% in experiment [13]; 56% in experiment [14]; 100% in [15]; 104% in [16]; 112% in [17]; 119% in [18]. In addition, the residual activity was 107% in [19] and 112% in [20].
Regarding `O=C1c2ccccc2-c2nc3nnnn3nc21`, the residual activity in [3] was determined as 111%; in experiment [4] it was 81%; in experiment [5] it was 121%; in [6], 102%; in [7], 104%; in experiment [8], 109%. Also, the residual activity stood at 109% in experiment [9]; 103% in experiment [10]; 129% in [11]; 108% in [12]; 111% in experiment [17]; 103% in experiment [19].
For the compound `O=C1NC(=O)c2c1c1c3ccccc3n3c1c1c2c2ccccc2n1C1CCC3O1`, the residual activity in [1] turned out to be 93%; in [2], 73%; in experiment [5] it was 94%; in experiment [6], 79%; in [7] it was 100%; in experiment [8], 88%. Further, the residual activity in experiment [11] was 38%; in [12], 18%; in [13], 74%; in [14], 63%; in experiment [15], 88%; in experiment [16], 70%. Also, the residual activity came to 86% in experiment [17], 82% in [18], 8% in experiment [19] and 9% in experiment [20].
